{"source": "PubChem BioAssay AID1645879", "about": "(National Center for Advancing Translational Sciences (NCATS), 2021)", "note": "Records with an inconclusive call do not appear. A call without a number means that no potency is given here. Activity calls are given as the source filed them. The call rests on the fitted dose curve; in most records, active means well fitted inhibition curve with a large enough effect; inconclusive means small, poorly fitted or top-dose-only effect; inactive means no such curve, though single readings can be large or run the other way."}
{"experiment": "Counterscreen qHTS assay for inhibitors of N-terminal methyltransferase 1 (NTMT1): SPKRIA Counterscreen Assay", "details": "biochemical qHTS; series mostly up to 99.2 µM", "description": "Assay Submitter (PI): Rong Huang Ph.D,\nPurdue University, West Lafayette, IN 47907\nThe N-terminal methytransferase 1 is the first methyltransferase that methylates protein alpha-N-amines and plays an important role in regulating cell mitosis, chromatin interactions and DNA repair. It is observed to be over-expressed in various cancer patient tissues like malignant melanoma and colorectal cancer tissues. Knockdown of NTMT1 in cancer cells causes cell mitotic defects and enhances sensitivity to DNA damaging chemotherapeutics. […] These critical cellular processes in which NTMT1 is implicated, coupled with emerging links to cellular dysfunction, strengthen the inference that NTMT1 is a compelling novel anticancer target. Progress have been made in understanding the molecular properties of NTMT1 and the biological consequences of protein alpha-N-terminal methylation, but there are no specific small molecule probes available for NTMT1 to fully characterize its MTase activity. To address this unmet need, a panel of assay is created and established to enable quantitative high-throughput screening (qHTS) for novel, potent, and selective small molecule NTMT1 inhibitors. Two orthogonal qHTS that use different reagents (ThioGlo vs. MTaseGlo) are developed for primary robotic screening against the NCATS chemical library of more than 400,000 small molecules. Identified inhibitors are reacquired, validated, and further characterized.\nMTaseGlo Assay is a luminescence screen that measure the activity of methyltransferases based on the reaction product S-adenosyl homocysteine (SAH). The substrate SAM is converted to SAH upon enzyme activation. MTase-Glo reagent and detection solution convert SAH to ATP and measure the light from the luciferase reaction. Nicotinamide N-methyltransferase (NNMT) is a cystolic enzyme that catalyzes the transfer of a methyl group from the co-factor SAM onto the substrate, nicotinamide (NA) to form 1-methyl-nicotinamide (MNA) and SAH. NNMT MTaseGlo assay is used as a counterscreen to evaluate selectivity of identified inhibitors.\nSPKRIA and Ac-RCC-10 control is provided by the Huang laboratory.\nPROTOCOL TABLE; SEQUENCE No. (e.g., 1, 2, 3, etc.); […] (e.g., Cells, Incubation, Reagent, etc.); VALUE; DESCRIPTION\n1; Reagent; 3 uL; dispense assay buffer.\n2; Compound; 23 nL; pin compounds and control into the assay plate.\n3; Time; 15 min; room temperature incubation.\n4; Reagent; 1 uL; dispensed [4x] substrate or buffer.\n5; Time; 30 min; incubate at room temperature.\n6; Reagent; 1 uL; dispense MTase-Glo Reagent (R).\n7; Time; 30 min; incubate at room temperature.\n8; Reagent; 5 uL; dispense [1x] MTase-Glo Detection Solution to allow for ADP to be converted to ATP.\n9; Centrifugation; 1,000 RPMs; assay plates were centrifuged.\n10; Incubation; 30 min; room temperature.\n11; Detection; Luminescence; ViewLux plate reader (clear filter, 10 second exposure).\nNOTES (numbers refer to Sequence numbers above; values are from representative experiments)\n1; Dispense the assay buffer into Greiner 1536-well black / solid bottom assay plate (Greiner Bio One, Monroe, NC).\n2; Pin control inhibitor Ac-RCC1-10 at a final concentration range of 234 nM to 143 uM using a Wako Pin Tool (Wako Automation USA) equipped with a 1536-slotted pin array (Wako Automation, Richmond, VA). Pin compound library into the assay plates (columns 5 - 48) at a final concentration range of 97 nM to 250 uM.\n3; Incubate the assay plates at room temperature.\n4; Dispense 1 uL of substrate SPKRIA solution (final concentration 1 uM) or 1 uL buffer was added to the wells bringing the final assay volume to 4uL. The assay plate was covered with metal lids.\n5; Incubate the assay plate at room temperature.\n6; Dispense 1 uL of 5x MTase-Glo Reagent in the assay plate.\n7; Incubate at room temperature to allow for SAH to be converted to ADP\n8; Dispense 5 uL of 5x MTase-Glo Detection Solution in the assay plate to allow for ADP to be converted to ATP.\n9; Assay plates were centrifuged for 15 seconds.\n[…]"}
{"smiles": "COc1ccc(C(=O)Nc2onc3c2CCCC3)cc1", "Potency": "inactive"}
{"smiles": "Cc1ccc(-n2ncc3c(NCCO)ncnc32)cc1Cl", "Potency": "31.6 µM (active)"}
{"smiles": "O=C(O)c1cccc(-c2noc(-c3ccccc3F)n2)c1", "Potency": "inactive"}
{"smiles": "Cc1cc2c(s1)c1cnn(Cc3ccc(C)c(F)c3)c(=O)c1n2C", "Potency": "inactive"}
{"smiles": "O=c1cc(-c2ccccc2)oc2ccccc12", "Potency": "112 µM (active)"}
{"smiles": "Oc1ccc(-c2nc(-c3ccc(F)cc3)c(-c3ccncc3)[nH]2)cc1", "Potency": "44.7 µM (active)"}
{"smiles": "C[C@]12CC[C@@H]3c4ccc(O)cc4CC[C@H]3[C@@H]1C[C@@H](O)[C@@H]2O", "Potency": "inactive"}
{"smiles": "Cc1cc(C)n2c(Nc3c(C)cccc3C)c(-c3ccsc3)nc2n1", "Potency": "inactive"}
{"smiles": "COc1cc(C)c(/C=C/C(C)=C/C=C/C(C)=C/C(=O)O)c(C)c1C", "Potency": "inactive"}
{"smiles": "Oc1cccc(Nc2cc(-c3ccccc3)ncn2)c1", "Potency": "39.8 µM (active)"}
{"smiles": "Cc1c(Cl)cccc1Nc1nn2c(=O)c3ccccc3nc2s1", "Potency": "inactive"}
{"smiles": "COc1ccccc1C(=O)Nc1onc2c1CCCC2", "Potency": "inactive"}
{"smiles": "O=c1[nH]cnc2nc[nH]c12", "Potency": "inactive"}
{"smiles": "CN(C)C(=O)c1ccc(-c2cc[nH]c(=O)c2N)cc1", "Potency": "inactive"}
{"smiles": "Nc1nc2c(s1)C(c1ccccc1Cl)CC(=O)N2", "note": "(stereo not given)", "Potency": "inactive"}
{"smiles": "Cc1cc(C)nc(NC(=S)N2CCN(c3ccncc3)CC2)c1", "Potency": "inactive"}
{"smiles": "CN1CCCN=C1/C=C/c1cccs1", "Potency": "inactive"}
{"smiles": "Oc1cccc(Nc2nc(-c3ccccc3)nc3ccccc23)c1", "Potency": "20 µM (active)"}
{"smiles": "COc1cc2ncnc(Nc3cccc(Cl)c3)c2cc1OC", "Potency": "22.4 µM (active)"}
{"smiles": "COCCCNC(=O)CSc1c2c(nc3ccc(Cl)cc13)CCCC2", "Potency": "inactive"}
{"smiles": "Cc1nc(C)c(-c2ccc3ncnc(NCc4ncc[nH]4)c3c2)s1", "Potency": "44.7 µM (active)"}
{"smiles": "CC(=O)Nc1sc2c(c1-c1nc3ccccc3s1)CNC2", "Potency": "inactive"}
{"smiles": "COc1ccc(C(=O)Nc2noc3ccccc23)cc1", "Potency": "39.8 µM (active)"}
{"smiles": "Clc1ccc2ncc(-c3cccc(NC4CCNC4)n3)n2c1", "note": "(stereo not given)", "Potency": "inactive"}
{"smiles": "NC(=O)c1ncn([C@@H]2O[C@H](CO)[C@@H](O)[C@H]2O)c1N", "Potency": "inactive"}
{"smiles": "Cc1cc2c(s1)c1cnn(Cc3cccc(C)c3F)c(=O)c1n2C", "Potency": "inactive"}
{"smiles": "NC(=O)C1CCN(c2nc(-c3ccccc3Cl)cs2)CC1", "Potency": "inactive"}
{"smiles": "CC(C)=CCC/C(C)=C/CC/C(C)=C/CSc1ccccc1C(=O)O", "Potency": "inactive"}
{"smiles": "Cc1cc2c(s1)c1cnn(Cc3cccc(F)c3)c(=O)c1n2C", "Potency": "inactive"}
{"smiles": "O=C(Nc1noc2ccccc12)c1c(F)cccc1F", "Potency": "inactive"}
{"smiles": "COCCCNc1ncnc2onc(-c3ccc(F)cc3)c12", "Potency": "50.1 µM (active)"}
{"smiles": "O=C(Nc1ccc2c(c1)CCC2)Nc1nnc(-c2ccncc2)s1", "Potency": "inactive"}
{"smiles": "CCC1(C)CC(=O)NC1=O", "note": "(stereo not given)", "Potency": "inactive"}
{"smiles": "O=C(Nc1nc2c(s1)CCCC2)c1ccccc1F", "Potency": "39.8 µM (active)"}
{"smiles": "Oc1ccc(Cl)cc1Nc1nc2ccccc2n2cnnc12", "Potency": "inactive"}
{"smiles": "O=c1cc(-c2ccccc2)oc2ccc(O)cc12", "Potency": "31.6 µM (active)"}
{"smiles": "Nc1ccc2nc(-c3ccc(O)cc3)sc2c1", "Potency": "44.7 µM (active)"}
{"smiles": "COc1cccc(C(=O)Nc2nc3c(s2)CCCC3)c1", "Potency": "50.1 µM (active)"}
{"smiles": "Cc1cccc(-n2cnc3cc(C(=O)NC4CCCC4)ccc32)c1", "Potency": "44.7 µM (active)"}
{"smiles": "C1CCC(C(CC2CCCCN2)C2CCCCC2)CC1", "note": "(stereo not given)", "Potency": "inactive"}
